For one compound, residual activity results are on record in ChEMBL document CHEMBL2218924, “A broad activity screen in support of a chemogenomic map for kinase signalling research and drug discovery” (Biochem J, 2013).

Each structure is given as a SMILES string.

Assay [1] deals with Tyrosine-protein kinase SYK (Homo sapiens) (UniProt P43405). Particulars: at 10 µM.
Assay [2] concerns the target T1, Mitogen-activated protein kinase kinase kinase 7 (Homo sapiens) (UniProt O43318).
T1 sequence (whole entry): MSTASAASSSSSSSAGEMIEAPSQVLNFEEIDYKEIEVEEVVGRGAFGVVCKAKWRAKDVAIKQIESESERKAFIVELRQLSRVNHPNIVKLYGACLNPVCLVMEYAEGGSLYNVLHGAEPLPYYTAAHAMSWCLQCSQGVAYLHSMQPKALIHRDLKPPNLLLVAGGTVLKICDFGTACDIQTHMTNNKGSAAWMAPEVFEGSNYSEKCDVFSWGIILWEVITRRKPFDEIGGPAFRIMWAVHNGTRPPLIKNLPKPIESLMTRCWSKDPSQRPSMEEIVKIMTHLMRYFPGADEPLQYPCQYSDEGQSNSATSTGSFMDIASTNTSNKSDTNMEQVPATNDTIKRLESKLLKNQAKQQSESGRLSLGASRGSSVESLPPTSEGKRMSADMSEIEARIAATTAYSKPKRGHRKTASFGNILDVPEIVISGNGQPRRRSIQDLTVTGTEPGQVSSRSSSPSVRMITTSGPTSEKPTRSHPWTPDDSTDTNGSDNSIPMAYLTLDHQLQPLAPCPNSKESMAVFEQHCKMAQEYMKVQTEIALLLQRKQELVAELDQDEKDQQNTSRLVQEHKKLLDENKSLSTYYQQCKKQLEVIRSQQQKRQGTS
Particulars: at 1 µM.

The target in assay [3] is T1, Mitogen-activated protein kinase kinase kinase 7 (Homo sapiens). The following applies: at 10 µM.
Assay [4] addresses T2, Serine/threonine-protein kinase TAO1 (Homo sapiens) (UniProt Q7L7X3).
T2 sequence (whole entry): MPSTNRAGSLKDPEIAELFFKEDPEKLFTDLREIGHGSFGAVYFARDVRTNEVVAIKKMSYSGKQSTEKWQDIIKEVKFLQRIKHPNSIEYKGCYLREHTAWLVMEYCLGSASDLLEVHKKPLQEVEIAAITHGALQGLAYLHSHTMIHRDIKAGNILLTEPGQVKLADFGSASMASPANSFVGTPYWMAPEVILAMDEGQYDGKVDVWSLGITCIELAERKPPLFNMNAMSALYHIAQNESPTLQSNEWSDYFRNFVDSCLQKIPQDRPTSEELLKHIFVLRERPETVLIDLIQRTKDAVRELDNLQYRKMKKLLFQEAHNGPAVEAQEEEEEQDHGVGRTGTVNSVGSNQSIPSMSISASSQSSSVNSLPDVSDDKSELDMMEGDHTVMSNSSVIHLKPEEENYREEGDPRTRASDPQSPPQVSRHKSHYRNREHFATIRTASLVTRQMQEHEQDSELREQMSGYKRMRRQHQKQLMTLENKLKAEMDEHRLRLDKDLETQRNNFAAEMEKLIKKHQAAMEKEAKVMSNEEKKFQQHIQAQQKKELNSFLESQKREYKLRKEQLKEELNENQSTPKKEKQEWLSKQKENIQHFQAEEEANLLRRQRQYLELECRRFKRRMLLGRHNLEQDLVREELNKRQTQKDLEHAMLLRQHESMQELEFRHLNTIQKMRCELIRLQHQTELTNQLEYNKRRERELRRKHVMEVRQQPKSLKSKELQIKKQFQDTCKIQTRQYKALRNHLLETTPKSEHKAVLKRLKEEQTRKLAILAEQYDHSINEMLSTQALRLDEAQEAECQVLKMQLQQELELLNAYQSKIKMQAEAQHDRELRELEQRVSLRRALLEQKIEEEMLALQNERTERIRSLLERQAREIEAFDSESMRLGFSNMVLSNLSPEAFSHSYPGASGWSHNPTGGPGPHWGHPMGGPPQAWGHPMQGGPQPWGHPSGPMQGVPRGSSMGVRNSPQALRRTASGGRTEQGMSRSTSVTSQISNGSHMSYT
Particulars: at 1 µM.

Assay [5] has as its target T2, Serine/threonine-protein kinase TAO1 (Homo sapiens). Particulars: at 10 µM.
The target in assay [6] is T3, Serine/threonine-protein kinase TAO2 (Homo sapiens) (UniProt Q9UL54).
T3 sequence (whole entry): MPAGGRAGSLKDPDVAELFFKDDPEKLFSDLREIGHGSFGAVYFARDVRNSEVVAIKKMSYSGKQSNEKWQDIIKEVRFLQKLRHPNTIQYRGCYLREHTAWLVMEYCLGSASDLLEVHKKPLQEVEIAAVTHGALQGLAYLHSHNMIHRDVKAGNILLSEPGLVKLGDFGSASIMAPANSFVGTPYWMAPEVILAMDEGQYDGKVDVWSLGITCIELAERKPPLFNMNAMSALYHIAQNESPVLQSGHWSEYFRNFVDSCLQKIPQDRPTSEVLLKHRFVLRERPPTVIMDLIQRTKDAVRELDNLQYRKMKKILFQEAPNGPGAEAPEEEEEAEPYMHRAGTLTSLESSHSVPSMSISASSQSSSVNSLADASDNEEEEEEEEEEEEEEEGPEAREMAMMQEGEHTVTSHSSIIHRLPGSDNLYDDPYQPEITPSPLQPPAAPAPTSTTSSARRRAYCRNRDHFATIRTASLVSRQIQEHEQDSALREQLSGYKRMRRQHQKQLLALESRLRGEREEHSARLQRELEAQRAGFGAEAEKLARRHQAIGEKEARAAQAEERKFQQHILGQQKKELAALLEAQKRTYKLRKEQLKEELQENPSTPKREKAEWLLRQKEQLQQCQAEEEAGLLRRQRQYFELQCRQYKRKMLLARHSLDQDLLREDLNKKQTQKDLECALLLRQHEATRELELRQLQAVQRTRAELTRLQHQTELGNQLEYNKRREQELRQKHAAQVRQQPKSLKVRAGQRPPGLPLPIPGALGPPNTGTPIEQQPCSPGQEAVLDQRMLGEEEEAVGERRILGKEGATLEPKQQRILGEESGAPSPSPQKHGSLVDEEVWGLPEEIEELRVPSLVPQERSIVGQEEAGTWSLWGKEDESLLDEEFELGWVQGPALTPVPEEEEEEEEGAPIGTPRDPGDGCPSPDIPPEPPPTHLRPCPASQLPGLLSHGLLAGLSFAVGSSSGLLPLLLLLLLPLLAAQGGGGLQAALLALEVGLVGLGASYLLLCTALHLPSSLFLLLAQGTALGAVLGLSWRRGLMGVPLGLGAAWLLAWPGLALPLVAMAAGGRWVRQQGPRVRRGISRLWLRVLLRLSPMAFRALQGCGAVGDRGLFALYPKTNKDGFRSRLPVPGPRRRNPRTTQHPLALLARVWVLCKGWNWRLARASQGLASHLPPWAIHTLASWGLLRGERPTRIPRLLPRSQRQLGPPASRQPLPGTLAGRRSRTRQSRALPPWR
The following applies: at 1 µM.

In assay [7] the target is T3, Serine/threonine-protein kinase TAO2 (Homo sapiens). The following applies: at 10 µM.
Assay [8] has as its target T4, Serine/threonine-protein kinase TAO3 (Homo sapiens) (UniProt Q9H2K8).
T4 sequence (whole entry): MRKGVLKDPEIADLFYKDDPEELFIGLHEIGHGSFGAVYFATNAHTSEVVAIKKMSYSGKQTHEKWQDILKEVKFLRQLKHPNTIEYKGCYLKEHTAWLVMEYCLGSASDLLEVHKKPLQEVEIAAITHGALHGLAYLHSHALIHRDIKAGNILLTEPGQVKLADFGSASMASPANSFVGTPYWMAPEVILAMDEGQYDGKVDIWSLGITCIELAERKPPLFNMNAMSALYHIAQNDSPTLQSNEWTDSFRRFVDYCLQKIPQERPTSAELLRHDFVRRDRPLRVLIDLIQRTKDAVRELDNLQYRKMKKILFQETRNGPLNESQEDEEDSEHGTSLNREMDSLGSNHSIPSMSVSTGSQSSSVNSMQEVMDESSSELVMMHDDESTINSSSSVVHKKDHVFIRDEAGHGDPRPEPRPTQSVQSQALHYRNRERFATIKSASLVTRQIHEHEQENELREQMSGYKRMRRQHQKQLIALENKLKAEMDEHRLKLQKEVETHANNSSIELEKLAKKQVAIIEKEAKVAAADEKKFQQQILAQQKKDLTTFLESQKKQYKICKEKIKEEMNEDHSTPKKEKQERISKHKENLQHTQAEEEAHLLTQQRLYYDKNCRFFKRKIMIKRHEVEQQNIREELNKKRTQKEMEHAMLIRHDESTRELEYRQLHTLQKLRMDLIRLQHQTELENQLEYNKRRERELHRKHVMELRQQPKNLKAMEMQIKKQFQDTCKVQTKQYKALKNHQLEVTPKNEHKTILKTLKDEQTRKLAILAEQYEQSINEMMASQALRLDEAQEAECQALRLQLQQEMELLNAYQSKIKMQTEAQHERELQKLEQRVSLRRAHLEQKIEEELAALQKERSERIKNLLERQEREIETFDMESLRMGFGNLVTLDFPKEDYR
Particulars: at 1 µM.

Assay [9] deals with T4, Serine/threonine-protein kinase TAO3 (Homo sapiens). The following applies: at 10 µM.
In assay [10] the target is T5, Serine/threonine-protein kinase TBK1 (Homo sapiens) (UniProt Q9UHD2).
T5 sequence (whole entry): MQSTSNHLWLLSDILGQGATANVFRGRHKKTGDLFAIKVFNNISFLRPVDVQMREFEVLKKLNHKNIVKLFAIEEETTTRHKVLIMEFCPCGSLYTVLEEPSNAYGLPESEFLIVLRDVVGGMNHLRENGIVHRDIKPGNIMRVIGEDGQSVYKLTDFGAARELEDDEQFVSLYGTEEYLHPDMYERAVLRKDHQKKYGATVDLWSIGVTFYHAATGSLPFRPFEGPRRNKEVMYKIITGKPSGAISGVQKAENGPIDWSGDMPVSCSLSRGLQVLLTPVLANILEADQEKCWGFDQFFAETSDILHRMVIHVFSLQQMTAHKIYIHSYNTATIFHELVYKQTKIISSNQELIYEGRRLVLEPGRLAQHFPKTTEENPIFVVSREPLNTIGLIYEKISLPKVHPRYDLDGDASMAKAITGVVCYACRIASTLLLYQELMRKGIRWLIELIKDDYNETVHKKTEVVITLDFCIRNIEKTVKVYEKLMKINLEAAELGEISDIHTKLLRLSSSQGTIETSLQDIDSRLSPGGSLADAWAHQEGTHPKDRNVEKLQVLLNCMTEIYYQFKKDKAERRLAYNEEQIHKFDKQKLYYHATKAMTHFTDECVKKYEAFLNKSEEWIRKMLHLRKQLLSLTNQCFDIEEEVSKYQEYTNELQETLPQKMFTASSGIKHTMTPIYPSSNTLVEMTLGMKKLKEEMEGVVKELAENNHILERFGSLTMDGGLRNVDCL
Particulars: at 1 µM.

With `C[C@@H](N)[C@H]1CC[C@H](C(=O)Nc2ccncc2)CC1`, the residual activity in assay [1] came to 102%; in [2], 109%; in assay [3] it was 113%; in assay [4] it was 93%; in assay [5], 78%; in assay [6], 112%. The residual activity amounted to 109% in [7], 105% in assay [8], 103% in [9] and 107% in assay [10].
